# Screening results: PubChem, National Center for Advancing Translational Sciences (NCATS)
# HP1b binding inh: HP1-beta chromodomain-methylated histone interaction inhibition. AlphaScreen HP1-beta / biotin-H3K9me3 peptide binding. Potency, µM (doses to about 114 µM), for the others: at the highest dose activity change, negative = inhibition, usual class: inhibitors. hit rate 0.56% among 390,000; further: nearly all actives have a fitted effect of over 70% in size
#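 Compound inhibition of the preformed complex between 50 nM HP1-beta and 50 nM biotinylated H3K9me3 peptide was read by AlphaScreen. Buffer was PBS pH 7.4 with 0.01% Tween-20. Incubations ran 30 min at room temperature, with 10 ug/mL donor/acceptor beads.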
# G9a block: blocks human histone lysine methyltransferase G9a; G9a H3K9 monomethylation, AlphaScreen, 2 h; Potency, µM (doses to about 102 µM), without a hit: at the highest dose activity, negative = inhibition, hits mostly inhibitors; hit rate 8.8% among 350,000; further: on the % scale 0 is the no-effect control and ±100 the full control effect; nearly all actives have a fitted effect of over 75% in size
#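 Quantitative HTS format: methyltransferase activity on a biotin-tagged H3K9 peptide is measured by AlphaScreen, using a rabbit anti-monomethyl-H3K9 antibody with streptavidin donor and anti-IgG acceptor beads. Final levels are 20 nM enzyme, 500 nM peptide, 20 uM SAM; 2 h RT.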
# JMJD2A Tudor inh: JMJD2A Tudor domain (human) inhibition. O75164. AlphaScreen JMJD2A-Tudor / H3K4me3 peptide binding. Potency, µM (doses to about 114 µM), for the others: at the highest dose activity change, negative = inhibition, hits mostly inhibitors. hit rate 4.4% among 390,000. AID 504339; further: on the % scale 0 is the no-effect control and ±100 the full control effect; nearly all actives have a fitted effect of over 50% in size
# Target sequence (O75164 whole entry, looked up, the tested form may be a part): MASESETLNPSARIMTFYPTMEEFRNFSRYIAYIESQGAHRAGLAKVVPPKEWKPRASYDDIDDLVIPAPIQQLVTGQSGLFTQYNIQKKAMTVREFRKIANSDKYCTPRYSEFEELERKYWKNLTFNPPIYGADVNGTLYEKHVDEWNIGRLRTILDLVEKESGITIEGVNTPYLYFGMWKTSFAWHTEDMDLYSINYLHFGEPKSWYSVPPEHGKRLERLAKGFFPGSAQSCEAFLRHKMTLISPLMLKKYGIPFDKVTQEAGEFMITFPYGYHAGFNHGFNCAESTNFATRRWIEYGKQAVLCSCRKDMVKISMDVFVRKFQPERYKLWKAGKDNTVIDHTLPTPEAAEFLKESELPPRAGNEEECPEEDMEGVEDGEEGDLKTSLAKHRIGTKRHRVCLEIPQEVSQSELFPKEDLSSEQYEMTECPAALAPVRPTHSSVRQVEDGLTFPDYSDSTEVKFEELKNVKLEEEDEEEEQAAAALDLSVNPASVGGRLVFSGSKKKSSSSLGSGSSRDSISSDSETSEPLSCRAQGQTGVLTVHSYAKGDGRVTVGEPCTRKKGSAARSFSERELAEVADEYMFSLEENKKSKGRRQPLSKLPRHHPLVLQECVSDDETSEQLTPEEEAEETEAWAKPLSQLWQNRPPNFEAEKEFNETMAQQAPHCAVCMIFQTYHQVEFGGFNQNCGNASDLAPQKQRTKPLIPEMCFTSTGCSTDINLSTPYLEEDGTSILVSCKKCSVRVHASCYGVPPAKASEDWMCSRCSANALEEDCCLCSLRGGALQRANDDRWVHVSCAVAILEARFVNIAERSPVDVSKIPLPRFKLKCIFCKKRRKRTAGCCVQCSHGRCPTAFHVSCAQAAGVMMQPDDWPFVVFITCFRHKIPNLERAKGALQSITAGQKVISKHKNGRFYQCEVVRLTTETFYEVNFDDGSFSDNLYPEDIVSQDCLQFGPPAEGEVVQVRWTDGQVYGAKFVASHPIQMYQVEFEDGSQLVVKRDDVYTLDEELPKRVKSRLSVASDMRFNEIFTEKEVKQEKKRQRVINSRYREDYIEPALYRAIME
# BAZ2B block: inhibitors of human BAZ2B bromodomain; Q9UIF8; AlphaScreen BAZ2B-H3K14Ac peptide displacement; Potency, µM (series often up to 114 µM), without a hit: at the top dose activity change, negative = inhibition, usual class: inhibitors; hit rate 4.4% among 360,000; AID 504333; further: on the % scale 0 is the no-effect control and ±100 the full control effect; nearly all actives have a fitted effect of over 60% in size
#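 Protein-peptide AlphaScreen: BAZ2B 50 nM, b-H3K14Ac 50 nM, 1x PBS pH 7.4 + 0.01% Tween-20. Preincubation 30 min RT; cpd 30 min RT (top 110 uM); beads 20 min RT, light-protected.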
# L3MBTL1 inh: inhibitors of human L3MBTL1 | Q9Y468 | AlphaScreen L3MBTL1–H3K9me1 peptide binding | Potency, µM (top dose mostly 57.1 µM), without a hit: top-dose activity, negative = inhibition, actives largely listed as inhibitors | hit rate 0.66% among 230,000 | AID 485360; further: on the % scale 0 is the no-effect control and ±100 the full control effect; nearly all actives have a fitted effect of over 60% in size
#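 AlphaScreen proximity signal between nickel-chelate acceptor and streptavidin donor beads (final 10 ug/mL) reports binding of 50 nM L3MBTL1 to 75 nM biotin-H3 K9me1 peptide; complex incubated with compounds 30 min at room temperature; cefsulodin titration as control.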
# Active calls of the source: *; ? = inconclusive; . = no result given; [ ] = another dose, or the depositor's remark. This is a sample that favours compounds with a hit; in the whole collection about 11% have one here. The call rests on the fitted dose curve; in most records, active means well fitted inhibition curve with a large enough effect; inconclusive means small, poorly fitted or top-dose-only effect; inactive means no such curve, though single readings can be large or run the other way. Potency means the concentration at half of the fitted maximal effect.
SMILES,HP1b binding inh,G9a block,JMJD2A Tudor inh,BAZ2B block,L3MBTL1 inh
CCN(CC)CCN(C(=O)c1ccc2c(c1)CCCC2)c1nc2ccc(F)cc2s1,15%,50µM*,-35%,.,.
C=CCSc1nc2ccccc2n1S(=O)(=O)c1ccc(Cl)cc1,23%,.,-36%,.,.
Clc1ccc(CSc2nnc(-c3cccnc3)n2Cc2ccco2)c(Cl)c1,3%,35µM*,-14%,-24%,-26%
CCCn1cnc2cc(NCc3cccc(OC)c3O)ccc21,9%,?,?,?,-7%
COc1ccc(Cl)cc1N1Cc2ccccc2C1,23%,?,-24%,?,.
O=C(O)C/C(=C\c1cc2c(cc1Br)OCO2)c1nc2ccccc2s1,-13%,10µM*,-8%,-12%,.
COC(=O)CCCC(=O)OC,11%,.,-6%,.,-2%
COc1ccc(/C=N\NC(=O)c2ccc([N+](=O)[O-])cc2)cc1COc1c(F)c(F)cc(F)c1F,2%,63µM*,-24%,-2%,.
CCc1sc(C(=O)Nc2ncccc2O)cc1C,25%,35µM*,-22%,50µM*,.
O=C(Nc1cc(C(F)(F)F)ccc1Cl)[C@H](O)CCc1ccccc1,.,.,26%,.,.
CC1(C)CC(=O)C2=C(C1)Nc1cc3c(cc1C2c1ccc(F)cc1)OCO3 (stereo not given),23%,.,-29%,?,-1%
COc1ccc(C2c3ccccc3Oc3ncn(CCN4CCOCC4)c(=N)c32)cc1OC (stereo not given),.,.,-35%,.,.
CCC(C)NC(=S)Nc1ccc2nc(N3CCN(CC)CC3)cc(C)c2c1 (stereo not given),13%,?,-28%,-25%,.
COc1ccc(/C=N/Nc2nccnc2Cl)c(OC)c1,-6%,.,-6%[11.4 µM],?,3%
CN(C)CCCN(C(=O)c1ccc(S(=O)(=O)N(C)C)cc1)c1nc2cc3c(cc2s1)OCO3,11%,50µM*,-26%,?,-19%
CCOC(=O)C1CCCN(Cc2ccccc2OCC)C1 (stereo not given),?,?,5.6µM*,?,-1%
COc1ccc(CNc2ncncc2-c2ccc(C(=O)N(C)C)cc2)c(OC)c1,.,14%[0.501 µM],.,.,.
CCCCC(CC(O)COCC(C)C)C(=O)NNC(=S)Nc1ccccc1 (stereo not given),27%,8.9µM*,1%,0%,0%
Cn1c(=O)c2c(nc(CN3CCN(Cc4ccccc4)CC3)n2Cc2ccc(Cl)cc2)n(C)c1=O,12%,45µM*,?,-26%,.
O=C(CC12CC3CC(CC(C3)C1)C2)NC(=S)N1CCCCC1,?,11µM*,-18%,-5%,-2%
CCN(Cc1ccccc1)C(=O)C1CCN(C/C(C)=C/c2ccccc2)CC1,-24%,35µM*,16µM*,?,-2%
COCCn1c(SCC(=O)c2ccc(F)cc2)nc2cc(C(=O)NC3CCCC3)ccc2c1=O,25%,8%[59 µM],-7%,4%,.
Cc1ccc(CNC(=O)CCc2c(C)c3cc4c(C)coc4cc3oc2=O)cc1,86%,7%[59 µM],-18%,1%,.
CCN(CC)c1ccc(/C=N/N2C(=O)c3ccccc3C2=O)c(O)c1,9%,?,-26%,15%,33%
C=CCc1ccc(OCCCNCc2ccccc2)c(OC)c1,?,.,28µM*,50µM*,0%
SMILES,HP1b binding inh,G9a block,JMJD2A Tudor inh,BAZ2B block,L3MBTL1 inh
O=C(O)C1CC(=O)N(c2ccc(F)cc2)C1 (stereo not given),?,-10%[12.7 µM],50µM*,-1%,.
Cc1ccc(C)c(-n2nnc(-c3nc(-c4ccccc4C)no3)c2C)c1,85%,13%[59 µM],29%,25%,.
Nn1cc(-c2ccccc2)nc1SCC(=O)N1CCN(S(=O)(=O)c2ccccc2)CC1,9%,25µM*,-21%,?,-3%
CCCCCC(=O)NC(=S)NNC(=O)CC,-8%,?,28µM*,33%,.
COc1ccc(Nc2nc3ccccc3n3c(N)nnc23)cc1,7%,4%[59 µM],-27%,-22%,.
Cc1cc(Br)ccc1OCCN1CCCC1,?,.,25µM*,?,-3%
CC1=C(C(=O)O)N2C(=O)C(NC(=O)c3ccc(F)cc3)C2SC1 (stereo not given),22%,0.89µM*,?,-33%,9%
COc1ccccc1Nc1nc(-c2c(C)[nH]c3ccccc23)cs1,?,14µM*,50µM*,40µM*,-8%
COc1cccc(CNC(=O)CCc2c(C)c3cc4c(C)coc4cc3oc2=O)c1,18%,-8%[59 µM],-23%,2%,.
COc1cc(OC)cc(C(=O)N2CC(=O)Nc3ccc(Cl)cc3C2c2ccccc2)c1 (stereo not given),13%,-31%[59 µM],-11%,-8%,.
O=C(CSc1ncc(-c2ccccc2)[nH]1)Nc1ccccc1F,10%,?,-30%,?,.
N#Cc1ccccc1S(=O)(=O)N1CCN(CC(O)c2ccccc2)CC1 (stereo not given),45µM*,16µM*,2.2µM*,50µM*,8%
COc1ccc(N(CC(=O)Nc2cccc(Cl)c2)S(=O)(=O)c2c(C)[nH]c(=O)[nH]c2=O)cc1,34%,?,-24%,-6%,.
CCOC(=O)COc1cc(N2C(=O)CSCC2=O)c(Cl)cc1Cl,15%,-26%,-15%,-28%,1%
Cc1ccc(-c2c3c(nc4sc(C(N)=O)c(N)c24)CCC3)cc1,37%,-10%,-21%,-4%[57.1 µM],4%
COC(=O)c1ccccc1NC(=O)NC1CCN(Cc2ccccc2)CC1,5%,-21%[59 µM],-15%,0%,9%
CCOC(=O)N1CCc2c(sc3c2c(=O)n(Cc2ccccc2)c(=O)n3Cc2c(F)cccc2Cl)C1,25%,-10%[59 µM],-4%,?,.
COc1ccc(CSc2nc3ccncc3n2Cc2nc(-c3ccc(OC)c(OC)c3)oc2C)cc1,27%,?,?,-37%,.
N#CC1=C(SCC(N)=O)NC2=C(C(=O)c3ccccc32)C1c1ccc(Cl)cc1 (stereo not given),21%,50µM*,-34%,-2%,-7%
COc1ccccc1C(=O)NC(=S)Nc1ccc(NC(=O)c2ccco2)cc1,-3%,?,-6%,0%,-2%
CCCN(CC(=O)Nc1ccccc1C)C(=O)c1ccc(NC2CC2)c([N+](=O)[O-])c1,14%,-26%,-22%,-32%,6%
CC1=[N+](C)c2c(ccc3cccnc23)C1(C)C,?,3.2µM*,25µM*,40µM*,?
CC(C)c1ccc(CN(C(=O)C2COc3ccccc3O2)C2CCS(=O)(=O)C2)cc1 (stereo not given),6%,.,-19%,-7%,10%
COc1cc(CNc2ccc(N3CCCC3)cc2)ccc1OCc1ccccc1F,20µM*,10µM*,11µM*,25µM*,?
O=C1/C(=C\c2ccco2)SC(=S)N1C1CCCCC1,.,6%[0.501 µM],.,10µM*,0%[2.29 µM]
Cc1c(N(C)C)nc2ccccc2c1N,14µM*,?,1µM*,45µM*,6%[11.4 µM]
